Data reported in PubChem BioAssay (NCI).
Compounds without any hit were thinned out: in the full panel of roughly 79,000, 15% have a hit. No stated cut-off is given here; in the data, active means growth inhibition above about 70%; inactive means the rest.

Experiments:
[1] = NCI Yeast Anticancer Drug Screen. Data for the rad50 strain (AID 155);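 further: 0% = growth of vehicle-only cultures of the same strain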; conditions: S. cerevisiae rad50 strain growth inhibition; at 50.0 µM; stronger effect = higher value
Method in brief: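 Compounds were tested on a yeast strain with an engineered DNA damage repair alteration; the reported value is growth inhibition normalised to vehicle treatment.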

[2] = NCI Yeast Anticancer Drug Screen. Data for the mec2-1 strain (AID 157); conditions: S. cerevisiae mec2-1 strain, at 50.0 µM, stronger effect = higher value
Method in brief: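 Mutant yeast (mec2-1) grown with compound; growth inhibition relative to vehicle control reported.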

[3] = NCI Yeast Anticancer Drug Screen. Data for the sgs1 mgt1 strain (AID 161);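 further: 0% = growth of cultures given vehicle only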; conditions: S. cerevisiae sgs1 mgt1 strain, at 50.0 µM, stronger effect = higher value
Method in brief: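 This yeast growth screen uses a strain with defined DNA-repair lesions; compound-treated growth is compared with vehicle-treated growth.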

[4] = NCI Yeast Anticancer Drug Screen. Data for the cln2 rad14 strain (AID 165);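 further: 0% = growth equal to vehicle treated cultures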; conditions: S. cerevisiae cln2 rad14 strain, at 50.0 µM, stronger effect = higher value
Method in brief: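 Readout is yeast growth inhibition versus vehicle-treated controls, using a strain with cln2 and rad14 alterations exposed to compound.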

[5] = NCI Yeast Anticancer Drug Screen. Data for the bub3 strain (AID 167); conditions: S. cerevisiae bub3 mutant strain, at 50.0 µM, stronger effect = higher value
Method in brief: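 Growth of a checkpoint-deficient yeast mutant is measured after compound exposure. Values represent inhibition relative to vehicle.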

[6] = NCI Yeast Anticancer Drug Screen. Data for the mlh1 rad18 strain (AID 175); conditions: S. cerevisiae mlh1 rad18 strain growth inhibition; at 50.0 µM; stronger effect = higher value
Method in brief: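 Genetically defined yeast (DNA repair-deficient) exposed to compounds; growth inhibition determined relative to vehicle.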

Measured: growth inhibition

CC(Cl)CN1c2ccccc2Sc2ccc(Cl)cc21 (stereo unspecified)
inactive: [1] 33% | [2] -5.4% | [3] 2.35% | [4] 23% | [5] 5.35% | [6] 16.8%

CC(=O)OCC(=O)[C@H]1CC[C@@H]2[C@]1(C)CC=C1[C@]23C=C[C@]2(C[C@@H](OC(C)=O)CC[C@]12C)C1C(=O)OC(=O)C13 (stereo partly specified)
inactive: [1] -9.65% | [2] 3.4% | [3] -0.6% | [4] -8.35% | [5] 4.65% | [6] 26.9%

CC(=O)Nc1ccc(NC(=O)C2CC3C=CC2C3)cc1 (stereo unspecified)
inactive: [1] 7.55% | [2] -11% | [3] -33% | [4] 3.1% | [5] -10.7% | [6] 23.2%

O=S1(=O)C=C(N2CCCCC2)c2ccccc21
inactive: [1] 2.65% | [2] 2.05% | [3] -4% | [4] -13.3% | [5] -52% | [6] 11.8%

CC[P+](C)(Cc1ccccc1)c1ccccc1 (stereo unspecified)
inactive: [1] -0.75% | [2] 1.6% | [3] 22.1% | [4] -3.25% | [5] 9.45% | [6] 21.3%

CCCCCCOCC(=O)OC
inactive: [1] 10.2% | [2] -9.6% | [3] -1.55% | [4] 8.35% | [5] 9.2% | [6] -2.85%

CN1CCCc2cccc(NC(=O)C3CCCNC3=O)c21 (stereo unspecified)
inactive: [1] -15.3% | [2] 1.35% | [3] -2.3% | [4] -32.8% | [5] 6.55% | [6] 9.75%

Cc1ccc(NC(=S)NC(=O)c2ccccc2)cc1
inactive: [1] 10.9% | [2] 4.95% | [3] 8.7% | [4] -55.7% | [5] 3.3% | [6] 24.4%

CC(=O)NC(C)NC(C)=O
inactive: [1] -11.8% | [2] -9.95% | [3] -13.8% | [4] -86.5% | [5] 7.25% | [6] -5.35%

O=C(c1ccccc1)N1C2C3CC(OCc4ccccc4)(OCc4ccccc4)C(O3)C21 (stereo unspecified)
inactive: [1] -8.35% | [2] -3.3% | [3] -16.4% | [4] -12.6% | [5] 16.8% | [6] -9.95%

CC(C)(C)C(=O)CN
inactive: [1] -19.4% | [2] -10.1% | [3] -9.55% | [4] -71% | [5] 11% | [6] -2.65%

CC(=O)OC1CC[C@@]2(C)C(CC[C@]3(C)C2CC=C2[C@@H]4C(C)[C@H](C)CCC4(C)CCC23C)[C@@]1(C)C(=O)O (stereo partly specified)
inactive: [1] 1.05% | [2] 14.8% | [3] 16.4% | [4] 3.25% | [5] 48.1% | [6] 16.4%

CN(CCO)c1cnn(CCO)c(=O)c1Cl
inactive: [1] -14.9% | [2] -8.25% | [3] -17.6% | [4] -6.15% | [5] 8.2% | [6] -7.45%

Clc1ccccc1C(N1CCCCC1)C(Cl)(Cl)Cl (stereo unspecified)
inactive: [1] 26.6% | [2] 14.6% | [3] 12.8% | [4] 18% | [5] 3.85% | [6] 21.3%

CC(CC[C@@]1(C)C(=O)CCC2O[C@]21C)[C@H]1C[C@@H](c2ccoc2)OC1=O (stereo partly specified)
inactive: [1] 9.05% | [2] -31.8% | [3] -5.4% | [4] -15.8% | [5] -4.8% | [6] -70.9%

Nc1nnnn1NC(=O)NCCCl
inactive: [1] -43.7% | [2] -38.7% | [3] -35.9% | [4] -18.4% | [5] -27.4% | [6] -26.5%

O=S1(=O)CCNc2ccccc2O1
inactive: [1] -3.15% | [2] -6.4% | [3] -3.55% | [4] -15.2% | [5] 7.2% | [6] 3.15%

CC1CCC(=N\O)/C(=N/O)C1 (stereo unspecified)
inactive: [1] 5.9% | [2] -19.3% | [3] -21.9% | [4] -12.1% | [5] 0.65% | [6] -5.3%

COc1cc2c(cc1OC)-c1ccc3cc4c(cc3c1N(C)C2)OCO4
inactive: [1] -3.8% | [2] -36.6% | [3] 9.8% | [4] -4.65% | [5] -12.7% | [6] -2.65%

c1cc(-c2cc(-c3cc(-c4ccncc4)n[nH]3)[nH]n2)ccn1
inactive: [1] 9.45% | [2] -2.6% | [3] 8.45% | [4] 3.3% | [5] -13.8% | [6] 4.6%

CC(=O)Nc1ccc(OCCCc2ccccc2)c([N+](=O)[O-])c1
inactive: [1] -7.2% | [2] 43.6% | [3] 23.5% | [4] -20.7% | [5] 20.4% | [6] -2.65%
